The record followed here is PubChem BioAssay AID743294 (Broad Institute, 2014).

Measured potencies and affinities stand elsewhere. Active and inactive are the calls of the source.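 The calls were made as follows: active = compounds lowering fluorescence whose fitted half-maximal dose is at most twice the top valid dose; inconclusive = flat fit between -70% and -30%, or poor curve fit; inactive = the rest.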

For the experiment, the target named is Caspase-8 (Homo sapiens) (UniProt Q14790). The experiment in a line: inhibitors of purified CASP8 protease – biochemical, Z-IETD-R110 fluorescence, cherry-picked samples, selectivity assay for caspase-6 inhibitor project, dose response (AID 743294).
Caspase-8 (Homo sapiens), sequence (Q14790 whole entry, looked up): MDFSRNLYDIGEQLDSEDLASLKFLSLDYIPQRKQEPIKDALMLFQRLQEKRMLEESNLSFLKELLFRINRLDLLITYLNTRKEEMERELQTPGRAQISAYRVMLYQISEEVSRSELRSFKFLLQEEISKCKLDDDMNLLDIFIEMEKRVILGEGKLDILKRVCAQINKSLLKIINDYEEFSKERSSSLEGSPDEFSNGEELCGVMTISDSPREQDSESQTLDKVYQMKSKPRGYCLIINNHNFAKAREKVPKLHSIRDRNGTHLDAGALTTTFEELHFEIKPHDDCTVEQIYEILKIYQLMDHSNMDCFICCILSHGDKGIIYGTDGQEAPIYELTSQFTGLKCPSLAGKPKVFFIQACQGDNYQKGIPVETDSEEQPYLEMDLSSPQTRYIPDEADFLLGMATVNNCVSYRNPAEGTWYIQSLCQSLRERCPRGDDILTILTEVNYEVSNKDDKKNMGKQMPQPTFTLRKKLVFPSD

Turning to `CN1CCc2cc3c(c4c2C1Cc1ccccc1-4)OCO3` (configuration not stated), the outcome was inactive.
For `CC(Cc1ccc(O)cc1)NCC(O)c1ccc(O)c(O)c1` (configuration not stated), the compound was classed as inactive.
